About 83,000 compounds went through this panel and 20% of them were active in at least one assay; those are over-represented in the sample as a whole.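 Step 1: grow cells in 96-well plates. Step 2: add test compound at a single concentration. Step 3: incubate 48 h. Step 4: record percent growth.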 Values without a mark were called inactive. Active and inactive are the calls of the source. Rule for the calls: active = growth percent below 10; inactive = the rest.

Here are results for 39 compounds from PubChem BioAssay (NCI).

The test system of one experiment is K-562 leukemia. Briefly: NCI-60 one-dose screen, 48 h (100 = growth as untreated, 0 = no growth, -100 = all killed). To be noted: 10 µM.
`O=C(O)/C=C/c1ccc2c(c1)CCC2`: the growth was 86.9%.
Same read-out and setting: under `O=C1OC(=O)C2C1C1(Cl)C(Cl)=C(Cl)C2(Cl)C2C(=O)OC(=O)C21` (stereo not drawn) stands 105%; under `CC(=O)N(C)c1ccc([N+](=O)[O-])cc1`, 111%; under `COc1ccc(/C(C#N)=C2C=C/C(=N/O)c3ccccc3\2)cc1`, 13.2%.
With `CCOC(=O)C1=C(C)NC(=O)NC1c1cccs1` (stereo not drawn), the growth is 103%.
Still for that read-out and setting: as for `COc1cc(C2c3cc4c(cc3C3OC(=O)C2C3CO)OCO4)cc(OC)c1OC` (stereo not drawn), the figure is 8.48% (active).
The same measure, in the same setting: as for `O=C(CCl)N1CCN(C/C=C/c2ccccc2)CC1`, the figure is 88.1%; as for `CC(C)(C)n1nc(C2CC2)c(Br)c1NC(=O)c1ccccc1F`, 91.6%; as for `CCOC(=O)C/C(C)=N\O`, 94.4%.
On the same count and under the same terms, as for `O=C(CS)Nc1ccc2ccccc2c1`, the figure is 96.8%.
As for `C=CCCCCCCCCCOC(C)=O`, the growth is 93.6%.
On to `COc1cc(-c2ccc(NC(=O)NC3CC3)c(OC)c2)ccc1NC(=O)NC1CC1`, for which the growth was 31.2%.
`CC(=O)OCC(=O)[C@@]1(O)CC[C@H]2[C@@H]3CC[C@@H]4C[C@H](O)CC[C@]4(C)[C@H]3C(=O)C[C@@]21C`: the growth is 101%.
The same measure, in the same setting: under `NC(=O)NC(=O)c1ccc(Cl)cc1` stands 101%; under `NC(=O)c1ccc(N=C(N)N=C(N)N)cc1`, 97.6%; under `Oc1ccc(Cc2ccccc2)c2cccnc12`, 13.3%.
Still for that read-out and setting: as for `C/C(=C\c1cc(Cl)ccc1OCC(=O)O)[N+](=O)[O-]`, the figure is 105%; as for `O=[N+]([O-])c1ccc(Cl)c(S(=O)(=O)O)c1`, 100%.
For the compound `CC(CN1CCCCC1)NC(=O)c1scnc1-c1ccccc1` (stereo not drawn), the growth was 113%.

A further experiment concerns MALME-3M melanoma. The description is as above. The conditions noted are these: 10 µM.
Regarding `C=CC(=O)OCCCCCCCC`, the growth is 108%.
For `CCOC(=O)CNN`, the growth is 103%.
`NNc1ccccc1C(=O)O`: the growth is 168%.
`CCOC(=O)C1=C(Nc2ccc(Br)cc2)C(=O)N(CC)C1`: the growth is 101%.
Turning to `Cc1cc(C(O)(c2ccc(Nc3ccccc3)cc2)c2ccc(Nc3ccc(S(=O)(=O)O)cc3)cc2)ccc1N` (stereo not drawn), the growth was -47.6% (active).
Take `CC1(c2ccccc2)NC(=O)NC1=O` (stereo not drawn): the growth was 113%.
Turning to `C=CC[N+](C)(C)C`, the growth was 98.8%.
Same read-out and setting: as for `O=C1N(C[P+](c2ccccc2)(c2ccccc2)c2ccccc2)CCCN1C[P+](c1ccccc1)(c1ccccc1)c1ccccc1`, the figure is 103%; as for `Brc1cnc2ccccc2c1`, 94.6%.
For the compound `Nc1ccc(N)c([N+](=O)[O-])c1`, the growth is 97.9%.
Same read-out and setting: as for `CSC[C@H](NC(=O)COc1cccc2cnccc12)C(=O)NC(Cc1ccccc1)C(O)C(=O)N1CSC[C@H]1C(=O)NC(C)(C)C` (stereo partly drawn), the figure is 105%; as for `OC(c1ccccn1)C(O)c1ccccn1` (stereo not drawn), 122%; as for `CCNCCCCNCCCCNCCCCNCCCCNCC`, -12.6% (active).
In the case of `NC(=S)CN1CCOCC1`, the growth is 110%.
Take `CC(C)=CC(=O)OC(=O)C=C(C)C`: the growth was 101%.
With `COc1ccc(C(O)c2ccccc2)cc1` (stereo not drawn), the growth was 101%.
Still for that read-out and setting: under `N#CC(=Nc1cccc(F)c1)C1=C(O)c2ccccc2C1=O` stands 87.1%; under `COC(=O)c1ccc(NC(=O)CCl)cc1`, 79.9%.
Turning to `O=C(O)CCC(NC(=O)OCc1ccccc1)C(=O)O` (stereo not drawn), the growth was 96.9%.
Same read-out and setting: under `Cc1cc(C)cc(NCCC#N)c1` stands 164%.
For `O=C(O)/C=C/c1ccc2c(c1)CCC2`, the growth is 121%.
On the same count and under the same terms, under `O=C1OC(=O)C2C1C1(Cl)C(Cl)=C(Cl)C2(Cl)C2C(=O)OC(=O)C21` (stereo not drawn) stands 98.2%; under `CC(=O)N(C)c1ccc([N+](=O)[O-])cc1`, 144%.
Regarding `COc1ccc(/C(C#N)=C2C=C/C(=N/O)c3ccccc3\2)cc1`, the growth is 51.4%.
Still for that read-out and setting: as for `CCOC(=O)C1=C(C)NC(=O)NC1c1cccs1` (stereo not drawn), the figure is 110%; as for `COc1cc(C2c3cc4c(cc3C3OC(=O)C2C3CO)OCO4)cc(OC)c1OC` (stereo not drawn), 50.3%.
The same measure, in the same setting: as for `O=C(CCl)N1CCN(C/C=C/c2ccccc2)CC1`, the figure is 83%; as for `CC(C)(C)n1nc(C2CC2)c(Br)c1NC(=O)c1ccccc1F`, 107%.
Turning to `CCOC(=O)C/C(C)=N\O`, the growth was 98.9%.
Still for that read-out and setting: as for `O=C(CS)Nc1ccc2ccccc2c1`, the figure is 126%; as for `C=CCCCCCCCCCOC(C)=O`, 93.1%.
Regarding `COc1cc(-c2ccc(NC(=O)NC3CC3)c(OC)c2)ccc1NC(=O)NC1CC1`, the growth is 102%.
The same measure, in the same setting: under `CC(=O)OCC(=O)[C@@]1(O)CC[C@H]2[C@@H]3CC[C@@H]4C[C@H](O)CC[C@]4(C)[C@H]3C(=O)C[C@@]21C` stands 143%; under `NC(=O)NC(=O)c1ccc(Cl)cc1`, 92%; under `NC(=O)c1ccc(N=C(N)N=C(N)N)cc1`, 93.1%.
Same read-out and setting: as for `Oc1ccc(Cc2ccccc2)c2cccnc12`, the figure is -0.436% (active).
Take `C/C(=C\c1cc(Cl)ccc1OCC(=O)O)[N+](=O)[O-]`: the growth was 127%.
For the compound `O=[N+]([O-])c1ccc(Cl)c(S(=O)(=O)O)c1`, the growth was 120%.
With `CC(CN1CCCCC1)NC(=O)c1scnc1-c1ccccc1` (stereo not drawn), the growth was 106%.
